According to PubChem BioAssay AID1566 (Sanford-Burnham Center for Chemical Genomics, 2009):
Hit rate of the full screen: of about 290,000 compounds, about 1,800 (0.62%) were called active. No stated cut-off is given here; in the data, active means inhibition above about 50%; inactive means the rest. Shown is part of a subset that was picked to be rich in actives.

Assay: NOD2 signaling inhibitors, cell-based, luminescence, uHTS, HEK293 (AID 1566)
Conditions: HEK293 NOD2/NF-kB luciferase reporter, at 4 µM, hits give high values

SMILES	inhibition
O=c1[nH]c(C2CCN(S(=O)(=O)Cc3ccccc3)CC2)nc2c1nnn2Cc1ccccc1	5% (inactive)
O=C(NC(Cc1ccc2c(c1)OCO2)C(=O)NC(Cc1ccccc1)C(=O)O)c1ccccc1 (stereo unspecified)	0% (inactive)
Cc1cc(C2=NNC(=NC3CC3)SC2)c(C)n1Cc1ccco1	85.3% (active)
Cc1occc1-c1nnc(SCC(=O)O)n1-c1ccccc1	-13.8% (inactive)
O=Nc1c2cc(-c3ccccc3)[nH]nc-2c2ccccc12	-167% (inactive)
NC(=O)CC(NC(=O)Cc1ccc(Br)cc1)c1ccc(NCCN2CCOCC2)c([N+](=O)[O-])c1 (stereo unspecified)	-1.2% (inactive)
CCCCCc1ccc(-c2ccc(/C=C/C(N)=O)cc2)nc1	-57.2% (inactive)
COc1ccc(-n2ncc3c(NC(C)C)ncnc32)cc1	13.8% (inactive)
CCN(CC)S(=O)(=O)c1cc(NC(=O)[C@@H](NC(N)=O)C(C)C)ccc1C	6.6% (inactive)
Cn1c(Oc2ccc(Cl)cc2)c(C=O)c2ccccc21	48.5% (inactive)
CC1CCCN(c2ncnc3c2cnn3-c2ccc(Cl)cc2)C1 (stereo unspecified)	86.2% (active)
CCCCc1c(C)c(C#N)c2nc3ccccc3n2c1NCCN(C)C	-20.8% (inactive)
Cc1ccc(C(=O)O/N=C(\N)c2ccccn2)cc1	-94.8% (inactive)
O=C(CSc1nn(-c2ccc(F)cc2)c(=S)s1)N1CCN(C(=O)c2ccco2)CC1	4.8% (inactive)
C/C(=N\NC(N)=S)C1=CCC2C3CC[C@H]4CC(O)CC[C@]4(C)C3CC[C@]12C (stereo partly specified)	54.6% (active)
Nc1cc(=O)[nH]c(SCC(=O)Nc2cccc([N+](=O)[O-])c2)n1	0.5% (inactive)
COc1ccc(N(CC(=O)Nc2ccc(C)c(C)c2)C2=NC3CS(=O)(=O)CC3S2)cc1 (stereo unspecified)	10.8% (inactive)
CCn1nc(C(=O)OCC(=O)c2cc(C)n(Cc3cccs3)c2C)c2ccccc2c1=O	-20.7% (inactive)
Cc1ccccc1NS(=O)(=O)c1cc(OCC(N)=O)c(C)cc1Cl	0.2% (inactive)
N#Cc1ccccc1NC(=O)C1SC(=Nc2ccccc2)C(C(=O)Nc2ccc(Cl)cc2)=C1N (stereo unspecified)	50.7% (active)
Cc1cc(NC(=O)CSc2ccc3nnc(-c4ccc(Cl)cc4)n3n2)no1	5.8% (inactive)
CCc1c(C)nc2c(C)cccc2c1SCCC#N	12.6% (inactive)
COc1cc(C(O)P(=O)(OC2CCCCC2)c2ccc(N(C)C)cc2)cc(OC)c1OC (stereo unspecified)	0.5% (inactive)

SMILES	inhibition
CCNC(=S)N1CCN(CC(=O)Nc2ccc(OC)cc2)CC1	-3.6% (inactive)
COc1ccc(C(=O)Nc2sc3c(c2C(=O)O)CC(C)(C)OC3)cc1	8.8% (inactive)
COCc1cc(=O)[nH]c(Nc2nc3ccccc3o2)n1	-130% (inactive)
CCN(CC)S(=O)(=O)c1cccc(C(=O)Nc2nnc(C)s2)c1	10.5% (inactive)
CCn1cc(S(=O)(=O)Nc2cc(C(=O)OC)ccc2C)cn1	8.3% (inactive)
c1ccc2c(c1)SCc1nnc(-c3ccncc3)n1-2	5.9% (inactive)
CN(C)C(=O)c1ccc2c3c(cccc13)CC2	17.8% (inactive)
COc1ccc(-n2c3c(cc(C(=O)NCc4ccco4)c2=O)C(=O)CC(C)(C)C3)cc1	10.7% (inactive)
C=CCc1ccccc1OCC(=O)O	-5.4% (inactive)
CCCc1cc(C(=O)Nc2ccc(C(=O)c3ccc(C)cc3)cc2)n(C)n1	23.6% (inactive)
CN(Cc1cccnc1)C(=O)c1cc(COc2ccc3c(c2)CCCC3)on1	-14.6% (inactive)
Cc1nc(N/N=C/c2ccccn2)sc1C	56.9% (active)
O=c1[nH]c(C2CCCN(S(=O)(=O)c3ccccc3)C2)nc2c1nnn2Cc1ccc2c(c1)OCCO2 (stereo unspecified)	21.7% (inactive)
CC(C)CNC(=O)COC(=O)c1c2c(nc3ccccc13)CCC2	6.3% (inactive)
Cc1cnn(-c2cc(N/N=C/c3ccc(F)cc3)ncn2)c1	-26.9% (inactive)
O=C(O)c1ccc2c(c1)CCC2	25.5% (inactive)
Cc1ccc(NC(=O)Nc2ccc3c(c2)CCC3)cc1C	-15.3% (inactive)
Cc1nc(C)c(C(=O)N/N=C/c2cc(Br)ccc2O)s1	50.9% (active)
C=CCn1c(SCc2ccc(Cl)cc2)nc2cc(C(=O)N3CCC(C(N)=O)CC3)ccc2c1=O	1.8% (inactive)
COC(=O)c1sc(S(=O)(=O)N2CCC(C(=O)O)CC2)c(C(=O)OC)c1C	-0.8% (inactive)
CCCc1cc(=O)oc2cc(OCC(=O)NCc3ccccn3)ccc12	8.8% (inactive)
O=C(Nc1ccc(Cl)cc1)c1ccncc1	-5% (inactive)
CC(=O)/C(=C/c1ccc(N(C)C)cc1)C(=O)c1ccccc1	-7.8% (inactive)

SMILES	inhibition
Cc1ccc(NC(=O)c2cc3ccccc3oc2=O)cc1S(=O)(=O)N(C)C	85.6% (active)
CCOC(=O)Cc1ccc(NC(=O)c2ccccc2Br)cc1	-12.2% (inactive)
O=C(Nc1ccc(C(=O)OC2CCCCC2)cc1)c1ccncc1	61.2% (active)
CCN1CCN(CCC(=O)Nc2ccc(F)c(F)c2)CC1	1.5% (inactive)
Cc1ccc(C(=O)N/C(=C\c2ccc(-c3ccccc3[N+](=O)[O-])o2)C(=O)NCCN(C)C)cc1	50.5% (active)
CCCCn1c(N)c(N(CCOC)C(=O)c2ccc(Cl)c(S(=O)(=O)N3CCCC3)c2)c(=O)[nH]c1=O	-2.8% (inactive)
O=C(CNc1ccccc1)N/N=C/c1c(O)ccc2ccccc12	19.3% (inactive)
COc1ccc(-c2nc(CSCC(=O)NCc3ccco3)c(C)o2)cc1	-2% (inactive)
CCCC(=O)N(CCN1CCOCC1)c1nc2c(OCC)cccc2s1	5.2% (inactive)
CCn1cnc2cc(NS(=O)(=O)c3ccc(OC)c(OC)c3)ccc21	0% (inactive)
O=S(=O)(Nc1cc(Sc2cccc3cccnc23)c(O)c2ccccc12)c1ccccc1	95.9% (active)
CC(C)(C)NC(=O)NC(=O)COC(=O)Cc1c(Cl)cccc1Cl	1.1% (inactive)
Cc1cccnc1NC(=O)CCNC(=O)c1ccccc1Cl	-22.7% (inactive)
Cc1ccc(NC(=O)c2ccc3ccccc3n2)cc1S(=O)(=O)N(C)C	-57.9% (inactive)
OCCNc1ncnc2ccc(Br)cc12	23% (inactive)
COc1ccc(OC)c(NC(=O)c2cc3n(n2)C(C(F)(F)F)CC(c2ccc4c(c2)OCO4)N3)c1 (stereo unspecified)	35.2% (inactive)
COC(=O)Cc1ccc(NC(=O)c2ccc(NC(=O)c3ccco3)cc2)cc1	0.9% (inactive)
O=C(Cn1ncc2c3ccccc3n(Cc3ccc(F)cc3)c2c1=O)N1CCN(c2ncccn2)CC1	15.9% (inactive)
COC(=O)C1CC(Cl)CN1c1ncc(C(F)(F)F)cc1Cl (stereo unspecified)	17.1% (inactive)
O=[N+]([O-])c1cccc2ccc(/C=C/c3cccc(Br)c3)nc12	-19% (inactive)
O=C1CCN(C2CCN(Cc3nc(Cc4ccccc4F)no3)CC2)CCN1	5.8% (inactive)
Cc1occc1-c1nnc(SCC(=O)NCC2CCCO2)n1C (stereo unspecified)	8.4% (inactive)
C=CCOc1ccc(/C=C2\C(=N)N3N=C(S(=O)(=O)CC)SC3=NC2=O)cc1OC	28.5% (inactive)

SMILES	inhibition
Fc1ccccc1NC(=S)NNc1ncc(C(F)(F)F)cc1Cl	13.7% (inactive)
CN1C(=O)C2(C(C#N)=C(N)N(c3ccc(Cl)cc3)C3=C2C(=O)CC(C)(C)C3)c2ccccc21 (stereo unspecified)	5.6% (inactive)
CCOC(=O)N1CCN(C(=O)c2ccccc2NC(=O)c2ccc(C(C)(C)C)cc2)CC1	4.9% (inactive)
Nc1cccc(Oc2ccc3c(c2)C(=O)NC3=O)c1	-12.7% (inactive)
CC(=O)Nc1cc2c(=O)n(Cc3ccccc3)c(C)nc2cc1N1CCOCC1	9.5% (inactive)
Cc1nc2sc(C(c3ccc(Cl)cc3)N3CCN(C(=O)c4ccco4)CC3)c(O)n2n1 (stereo unspecified)	1.9% (inactive)
C=CCc1cccc2cc(C(=O)O)c(=O)oc12	-2.5% (inactive)
O=C(CN(CC1CCCO1)C(=O)CCC(=O)Nc1ccccn1)NCC1CCCO1 (stereo unspecified)	4.7% (inactive)
COc1cc(/C=C2\SC(=O)N(CC(=O)Nc3cccc(C)c3)C2=O)cc([N+](=O)[O-])c1O	1.5% (inactive)
CCN1CCN(Cc2ccc(NC(=O)c3ccc(C)c(NC(=O)C(=O)c4c[nH]c5ccccc45)c3)cc2C(F)(F)F)CC1	57% (active)
O=C(OCCN=C1NS(=O)(=O)c2ccccc21)c1ccncc1	-0.9% (inactive)
CCC(C)(C)C1CCC2(CC1)NC(=O)N(CC(=O)N(C)CC(=O)Nc1ccccc1C(F)(F)F)C2=O (stereo unspecified)	52.8% (active)
COc1ccc(/C=N/NC(=O)c2ccoc2C)cc1COc1ccc(Cl)cc1	-42% (inactive)
O=C(CCS(=O)(=O)c1ccccc1)NC1CCCCC1	-43.9% (inactive)
COc1ccc(-n2c(-c3ccc(C)cc3)n[nH]c2=S)cc1	-6.4% (inactive)
CCCn1c(SCC(=O)NC2CCCCC2)nnc1-c1ccccn1	22.2% (inactive)
Cc1ccc(S(=O)(=O)NC(=O)c2cc(C)n(-c3ccccc3)c2C)cc1	13.4% (inactive)
O=C(c1ccc(S(=O)(=O)Cc2cc(F)ccc2F)c([N+](=O)[O-])c1)N1CCCC1	3.3% (inactive)
CCn1cc(/C=C(\NC(=O)c2ccc(OC)cc2)C(=O)N2CCOCC2)c2ccccc21	11.3% (inactive)
CNC(=O)N(O)C1N(/N=C/c2cc(Br)ccc2O)C(=S)SC1(C)C (stereo unspecified)	13.6% (inactive)
COc1cc(NC(C)=O)ccc1-c1cc2ccccc2oc1=O	-3.4% (inactive)
COc1ccc(-n2c(C)cc(C(=O)COc3ccc(C)nc3[N+](=O)[O-])c2C)cc1	-5.4% (inactive)
